Only some compounds are listed: those with a hit (about 0.64% of all), similar ones and a draw of the others.
RECQ1 inh = RECQ1 (human) helicase inhibition. RECQ1 DNA unwinding, red fluorescence kinetic read. Potency, µM (highest dose often 57.3 µM), for inactives: at the highest dose activity, negative = inhibition, hits mostly inhibitors. actives 0.54% (n = 240,000). AID 2549;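 note: plate controls were vehicle for no effect and no enzyme for full effect; nearly all actives have a fitted effect of over 30% in size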
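50 nM RECQ1T1 preincubated 15 min with compound in Tris pH 8.0 buffer with MgCl2, DTT, Tween-20 and 2.5 ug/ml poly(dI-dC); started with 200 nM TAMRA/BHQ-2 forked duplex and 2 mM ATP. Unwinding read as fluorescence (525/598 nm), two reads 2 h apart.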
BLM inh-1 = blocks DNA unwinding by human BLM helicase. P54132. recombinant BLM DNA unwinding, fluorescence dequenching. actives 0.2% (n = 350,000). Potency, µM (top dose mostly 56.1 µM), without a hit: at the top dose activity change, negative = inhibition, most hits filed as inhibitors. AID 2528;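 note: plate controls were vehicle for no effect and no enzyme for full effect; nearly all actives have a fitted effect of over 35% in size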
TexasRed fluor = alters Texas Red total fluorescence, flagging assay interference | TRb/SRC2 Texas Red total fluorescence interference | actives 0.29% (n = 280,000) | Potency, µM (top dose mostly 106 µM), for inactives: at the top dose fluorescence change, negative = quenching; active = well fitted curve in either direction with a large enough effect; inconclusive = small, poorly fitted or top-dose-only effect
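Human TRβ ligand-binding domain (0.6 uM) and Texas Red SRC2 peptide (20 nM) in Tris buffer with 1 uM T3 and 5% DMSO were incubated with pinned compound for 5 hr at ambient temperature. Total fluorescence was computed as S + 2P (555/632 nm).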
TRb-SRC2 inh = inhibitors of human thyroid hormone receptor beta-SRC2 interaction. actives 0.065% (n = 280,000). Potency, µM (highest dose often 106 µM), without a hit: at the highest dose activity change, negative = inhibition, actives largely listed as inhibitors. P10828. TRbeta-SRC2 peptide binding, fluorescence polarization; receptor liganded with 1 µM T3;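 note: plate controls were bound peptide for no effect and peptide without receptor for full effect; nearly all actives have a fitted effect of over 50% in size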
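Fluorescence polarization of 20 nM Texas Red SRC2 peptide with 0.6 uM human TRb ligand-binding domain, in Tris buffer with 1uM T3 and 5% DMSO. Incubated 5 hr ambient; normalized to unbound and bound controls.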
BLM inh-2 = BLM (human) helicase inhibition, confirmation; shares compounds with BLM inh-1; BLM DNA unwinding, fluorescence quenching, biochemical; Potency, µM, for the others: max response, negative = inhibition, most hits filed as inhibitors; actives 40% (n = 220);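 note: strand separation dequenches TAMRA so unwinding raises red fluorescence; series mostly up to about 69 µM; nearly all actives have a fitted effect of over 45% in size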
* = called active by the depositor; i = inactive; ? = inconclusive; . = no result shown; ! = not confirmed by another sample; [ ] = another dose, or the depositor's remark. Unless noted, calls come from the whole dose curve; as a rule, active = well fitted curve in the direction sought with a large enough effect; inconclusive = small, poorly fitted or top-dose-only effect, or another doubt; inactive = no such curve, though single readings can be large; an effect the other way counts as inactive or inconclusive. Unless noted, % is set by controls: 0 for no effect and ±100 for the full control effect; potency is the fitted concentration of half-maximal effect.

SMILES | RECQ1 inh | BLM inh-1 | TexasRed fluor | TRb-SRC2 inh | BLM inh-2
CC(=O)Nc1c(S(=O)(=O)c2ccccc2)c2nc3ccccc3nc2n1Cc1ccccc1 | -4% | -3% | -3% | -2% | .
O=C(CCc1ccc(O)cc1)c1c(O)cc(O)cc1O[C@H]1OC(CO)C(O)C(O)C1O (some centres undefined) | -6% | 5% | ? | -10% | .
C#CCOCCOCCOCCNc1nc(N2CCN(C(=O)[C@H](Cc3cc4ccccc4[nH]3)n3cc([C@@H](N)CC(C)C)nn3)CC2)nc(N2CCN(C(=O)[C@H](Cc3cc4ccccc4[nH]3)n3cc([C@@H](N)CC(C)C)nn3)CC2)n1 | ? | 22µM* | -3% | 3% | .
O=c1cc(-c2ccc(O)cc2)oc2cc(O[C@@H]3O[C@H](CO)[C@H](O)[C@H](O)[C@H]3O)cc(O)c12 | -10% | 0% | 1% | -2% | .
FC(F)(F)c1cccc(Nc2c3c(nc4ccc(Cl)cc24)CCC3)c1 | . | -15% | -1% | -3% | .
O=C1OC(Nc2cc(Br)cc3cccnc23)c2ccccc21 (centres undefined) | i | 22µM* | 4% | 1% | -4%
COc1cccc(N2CCN(CC(=O)NC(=O)NCc3ccco3)CC2)c1 | ? | 11µM* | -3% | -2% | 1%
Cc1ccc(NC(=O)C2CCN(S(=O)(=O)c3ccc4c(c3)CCCC(=O)N4)CC2)c(Cl)c1 | . | -1% | 0% | -5% | .
CCC(C)n1c(NC(=O)c2ccccc2)c(C#N)c2nc3ccccc3nc21 (centres undefined) | -13% | 10µM* | 0% | -15% | ?
Cn1nnnc1SCC1=C(C(=O)O)N2C(=O)C(NC(=O)Cn3nc(C(F)F)cc3C3CC3)C2SC1 (centres undefined) | -10% | -9% | 0% | -5% | .
O=C(O)CSc1cc(C(=O)c2cc(F)ccc2O)cn2c(=O)c3c(-c4ccccc4)csc3nc12 | -26% | 25µM* | -5% | 5% | ?
Cc1cc(OCC(=O)Nc2cc(-c3nc4ncccc4o3)ccc2C)ccc1Cl | . | 28µM* | -1% | -9% | ?
O=c1c(N2CCc3ccccc3C2)csc2ccc(Br)cc12 | . | 6% | 3% | 10% | .
CC(C)Cn1c(N)c(C(=O)NCC2CCCO2)c2nc3ccccc3nc21 (centres undefined) | 14% | 8.9µM* | -6% | -24% | -10%
COc1ccc(-n2nnnc2SCC(N)=O)cc1 | -3% | -1% | 1% | -3% | .
O=C(O)c1ccc(S(=O)(=O)/N=C2\C=C(Nc3ccccc3F)C(=O)c3ccccc32)cc1 | . | 8.9µM* | . | . | 16µM*
COc1ccccc1CNC(=O)c1ccccc1C(=O)NC(CC(C)C)C(=O)NCc1ccccc1OC (centres undefined) | . | -9% | . | . | .
COc1cccc(=O)c2c(C)n(-c3cc(C)cc(C)c3)c(C)c12 | -10% | -8% | -7% | 4% | .
Nc1ccc2nc(-c3cc(Cl)c(N)c(Cl)c3)[nH]c2c1 | 2% | 14µM* | -4% | 11% | ?
CC1CC=CC2C1C(=O)N(Cc1ccccc1)C2c1ccc(-c2ccoc2)cc1F (centres undefined) | i | -10% | 0% | 6% | .
Nc1c(C(=O)NCC2CCCO2)sc2nc3c(c(-c4ccco4)c12)CC/C3=C\c1ccco1 (centres undefined) | 2.5µM* | 5µM* | 11µM*[quencher] | 9% | ?
O=C(CSc1ccccn1)N1CCN(c2ccccc2)CC1 | -16% | 0% | 0% | -7% | .
O=S(=O)(Nc1cc(Sc2ncn[nH]2)c(O)c2ccccc12)c1ccccc1 | -7% | 28µM* | -13% | ? | .
CC(=O)CC(=O)Nc1ccccc1C | . | . | -5%[201 µM] | -2%[201 µM] | .
Cc1cc(NC(=O)COc2ccc(Cl)cc2Cl)n(-c2ccccc2)n1 | i | -2% | -3% | -11% | .
SMILES | RECQ1 inh | BLM inh-1 | TexasRed fluor | TRb-SRC2 inh | BLM inh-2
Cc1cccc(N2CCN(C(=O)C3CCN(c4ncnc5c4nc4n5CCCCC4)CC3)CC2)c1C | . | -7% | ? | 4% | .
CCOC(=O)c1c(Nc2ccc(OC)cc2)nnc(-c2ccccc2)c1-c1ccccc1 | . | -10% | -3% | 10% | .
Cc1ccccc1NC1=C/C(=N\S(=O)(=O)c2ccc(C(=O)O)cc2)c2ccccc2C1=O | . | 7.1µM* | . | . | 11µM*
CCc1ccccc1NC(=O)c1nc2nc(C)cc(C(F)F)n2n1 | . | 0% | 3% | -2% | .
O=C(Cn1c(=O)n(Cc2ccco2)c(=O)c2c3c(sc21)CCCCC3)Nc1ccccc1 | 13µM* | 20µM* | ? | -9% | ?
CCOC(=O)C1CCCN(C(=O)Cn2ncn3c(cc4sc(CC)cc43)c2=O)C1 (centres undefined) | . | 1% | 2% | 4% | .
